An excerpt weighted towards active compounds, which were near 10% of everything screened.
ELG1 repair inh = inhibitors of ELG1-dependent DNA repair in HEK293T cells; HEK293T ELG1-luciferase reporter, luminescence, 16 h; DNA damage induced by 5-fluorouridine; Potency, µM (titrated, usually from 46.1 µM), inactives show top-dose activity change, negative = inhibition, usual class: inhibitors; 330,000 tested, 2.3% active; further: on the % scale 0 is the no-effect control and ±100 the full control effect; nearly all actives have a fitted effect of over 55% in size
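Cells (2,000 per well) received 5-fluorouridine plus test compound or DMSO and were incubated 16 hr at 37 °C, 5% CO2. Luciferase activity was read by luminescence 30 min after ONE-Glo addition; signal suppression marked inhibition of damage-induced ELG1 function.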
SW480 rereplic = inducers of DNA re-replication in SW480 colon cancer cells | Potency, µM (highest dose often 46.1 µM), without a hit: at the top dose re-replication activation, hits mostly activators | 340,000 tested, 1.8% active | SW480 DNA re-replication, Hoechst DNA content imaging, 48 h | AID 624297; further: % of control where 0% means no effect; nearly all actives have a fitted effect of over 55% in size
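Cells (250 per well) received 23 nL compound or DMSO by pin tool and were kept 48 hr at 37 C, 5% CO2. Nuclei were then stained with Hoechst for 40 min and scanned for DNA content.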
RORgamma inh = blocks mouse ROR gamma transcriptional activity; Drosophila S2 Gal4-RORgamma UAS-luciferase reporter, 20 h; Potency, µM (highest dose often 53.6 µM), for the others: at the highest dose activity change, negative = inhibition, hits mostly inhibitors; 310,000 tested, 5.4% active; AID 2551; further: on the % scale 0 is the no-effect control and ±100 the full control effect; nearly all actives have a fitted effect of over 60% in size
Target sequence (P51450 whole entry, looked up, the tested form may be a part): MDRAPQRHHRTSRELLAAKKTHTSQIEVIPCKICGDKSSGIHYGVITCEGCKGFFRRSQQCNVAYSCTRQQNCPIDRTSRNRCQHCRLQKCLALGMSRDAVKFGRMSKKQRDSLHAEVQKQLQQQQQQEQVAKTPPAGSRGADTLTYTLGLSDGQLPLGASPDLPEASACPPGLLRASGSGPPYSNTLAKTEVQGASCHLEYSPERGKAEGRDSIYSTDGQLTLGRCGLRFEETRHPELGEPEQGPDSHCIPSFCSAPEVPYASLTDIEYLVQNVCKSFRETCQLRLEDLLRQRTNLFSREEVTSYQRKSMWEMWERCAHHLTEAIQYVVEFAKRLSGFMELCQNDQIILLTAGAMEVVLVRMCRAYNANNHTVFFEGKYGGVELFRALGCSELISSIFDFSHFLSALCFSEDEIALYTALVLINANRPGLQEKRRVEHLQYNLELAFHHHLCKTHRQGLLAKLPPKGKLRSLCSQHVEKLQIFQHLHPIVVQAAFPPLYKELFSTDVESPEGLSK
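ROR gamma transcriptional activity was tracked as Gal4-UAS luciferase output in stably transfected Drosophila Schneider cells, with compound added 1 hr before 700 uM copper sulfate induction and a 20 hr ambient-temperature incubation.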
Gal4-VP16 FLuc = Gal4-VP16 reporter inhibition counter-screen | Drosophila S2 Gal4-VP16 UAS-luciferase, luminescence, 20 h | Potency, µM (titrated, usually from 53.6 µM), for inactives: top-dose activity, negative = inhibition, most hits filed as inhibitors | 310,000 tested, 3.5% active | AID 2546;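 further: Gal4-VP16 expression switched on by copper sulfate through the metallothionein promoter; on the % scale 0 is the no-effect control and ±100 the full control effect; nearly all actives have a fitted effect of over 50% in size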
MCF10A rerep = inducers of DNA re-replication in MCF 10A breast cells. MCF 10A DNA re-replication, Hoechst nuclear intensity, 48 h. AID 624296. 350,000 tested, 2.9% active. Potency, µM (top dose mostly 46.1 µM), for the others: top-dose activity, positive = re-replication, usual class: activators; further: % of control where 0% means no effect; nearly all actives have a fitted effect of over 50% in size
ELG1 FLuc counter = luciferase inhibition in cell-free luciferin readout for ELG1 hits; shares compounds with ELG1 repair inh; cell-free firefly luciferase luminescence counter-screen, ViewLux; Potency, µM (top dose mostly 46.1 µM), for inactives: at the top dose activity change, negative = inhibition, hits mostly inhibitors; 350 tested, 3% active; AID 624247; further: on the % scale 0 is the no-effect control and ±100 the full control effect
ELG1 Luc conf = inhibits ELG1-dependent DNA repair in HEK293T cells, confirmed. shares compounds with ELG1 repair inh. HEK293T ELG1-luciferase levels, luminescence; cells co-treated with 5-fluorouridine. Potency, µM (titrated, usually from 46.1 µM), for inactives: at the top dose activity change, negative = inhibition, most hits filed as inhibitors. 670 tested, 68% active; further: on the % scale 0 is the no-effect control and ±100 the full control effect; nearly all actives have a fitted effect of over 55% in size
ELG1 MMS Luc = inhibits ELG1-dependent repair under MMS stimulation in HEK293T cells; shares compounds with ELG1 repair inh; HEK293T luciferase-tagged ELG1 level, MMS stimulated; Potency, µM (titrated, usually from 46.1 µM), without a hit: at the top dose activity change, negative = inhibition, usual class: inhibitors; 670 tested, 53% active; further: on the % scale 0 is the no-effect control and ±100 the full control effect; nearly all actives have a fitted effect of over 60% in size
ELG1 5FU viab = confirmation of ELG1 repair inhibitors: viability with 5FU; shares compounds with ELG1 repair inh; cell viability with 5-FU, ELG1-dependent repair; Potency, µM (series often up to 46.1 µM), for inactives: at the top dose activity change, negative = viability loss, usual class: cytotoxic; 670 tested, under 10 active;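 further: ELG1-luc HEK293T cells cotreated with 5-fluorouridine at 10 µM final; viability measured 16 h after compound addition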
ELG1 MMS viab = confirmation of ELG1 repair inhibitors: viability with MMS; 670 tested, 33% active; AID 624251; Cell viability with MMS, ELG1-dependent DNA repair; shares compounds with ELG1 repair inh; Potency, µM (series often up to 46.1 µM), for the others: at the top dose activity change, negative = viability loss, usual class: cytotoxic;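 further: ELG1-luc HEK293T cells co-treated with 10 µM MMS; viability read 16 h after compound addition; on the % scale 0 is the no-effect control and ±100 the full control effect; nearly all actives have a fitted effect of over 60% in size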
Cell viab unstim = affects unstimulated cell viability, ELG1 hit counter-screen; shares compounds with ELG1 repair inh; cell viability counter-screen, unstimulated, luminescence; Potency, µM (series often up to 45.9 µM), inactives show top-dose activity change, negative = loss of viability, hits mostly cytotoxic; 900 tested, 8% active; AID 624252;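 further: compound exposure lasted 16 hours before reading; on the % scale 0 is the no-effect control and ±100 the full control effect; nearly all actives have a fitted effect of over 55% in size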
FLuc biochem = firefly luciferase inhibition counter-screen; purified firefly luciferase, luminescence counter-screen; 350 tested, 10% active; AID 624253; Potency, µM (series often up to 57.5 µM), inactives show at the top dose activity, negative = inhibition, hits mostly inhibitors; shares compounds with ELG1 repair inh; further: on the % scale 0 is the no-effect control and ±100 the full control effect
Active calls of the source: *; ? = inconclusive; nt = no result given; [ ] = another dose, or the depositor's remark. The call rests on the fitted dose curve; in most records, active means well fitted curve in the direction sought with a large enough effect; inconclusive means small, poorly fitted or top-dose-only effect, or another doubt; inactive means no such curve, though single readings can be large; an effect the other way counts as inactive or inconclusive. Potency means the concentration at half of the fitted maximal effect.

SMILES	ELG1 repair inh	SW480 rereplic	RORgamma inh	Gal4-VP16 FLuc	MCF10A rerep	ELG1 FLuc counter	ELG1 Luc conf	ELG1 MMS Luc	ELG1 5FU viab	ELG1 MMS viab	Cell viab unstim	FLuc biochem
O=C(/C=C/c1ccccc1Cl)Nc1ccncc1	?	3%	-25%	-6%	-20%	nt	nt	nt	nt	nt	nt	nt
O=C(NC1CCCC1)C(c1ccc(F)cc1)N(C(=O)c1csnn1)C1CCCC1 (configuration not stated)	2%	-6%	-18%	9%	-2%	nt	nt	nt	nt	nt	nt	nt
Cn1cc(C(=O)C(=O)NC2CCCCC2)c2ccccc21	?	-3%	-12%	17%	8%	nt	nt	nt	nt	nt	nt	nt
COc1cccc(NC(=O)CSc2nnc(-c3ccc(C)cc3)o2)c1	?	2%	?	13µM*	0%	nt	nt	nt	nt	nt	1%	nt
CCCCN1CNC(=S)N(c2ccccc2OCC)C1	9%	-134%	11µM*	14µM*	0%	nt	nt	nt	nt	nt	nt	nt
CNC(=O)CC12CC3CC(CC(C3)C1)C2	?	-6%	-26%	-9%	-1%	nt	nt	nt	nt	nt	nt	nt
C(=C\c1c[nH]c2ccccc12)/c1ccc2ccccc2n1	nt	nt	nt	nt	nt	-39%	nt	nt	nt	nt	?	0.12µM*
CCc1c(C)sc2nc3c(C(=O)N4CCOCC4)cc(C(=O)c4cc(F)ccc4O)cn3c(=O)c12	?	-1%[1.84 µM]	0%	-4%	?	nt	nt	nt	nt	nt	nt	nt
COc1ccccc1/C=C\C=N\n1c(-c2ccc(Cl)cc2)n[nH]c1=S	13%	-3%	1.6µM*	?	?	nt	nt	nt	nt	nt	nt	nt
CN(C)S(=O)(=O)c1ccc(NC(=O)c2cc(-c3cccs3)nc3ccccc23)cc1	3.7µM*	-2%	-1%	-3%	?	nt	?	?	3%	-12%	?	nt
O=C(/C=C/c1ccccc1)c1ccc(O[C@H]2OC(CO)C(O)C(O)C2O)cc1O (some centres not stated)	nt	nt	?	0%	nt	nt	nt	nt	nt	nt	nt	nt
CCC(C)(C)C1CCc2nc3ccccc3c(C(=O)OC(C)C(=O)Nc3c(C)n(C)n(-c4ccccc4)c3=O)c2C1 (configuration not stated)	4.1µM*	6%	21%	-8%	12%	nt	2.2µM*	25µM*	?	3%	?	nt

High-throughput results from PubChem.
